Our source for the outcome and AC50 values is PubChem BioAssay (EPA / NIEHS).

As a reminder, the AC50 is the concentration giving half of the maximal activity seen.

Where “and” joins values, the source holds several entries; their conditions need not be identical. Equal values may be shown once. Some compounds were tested as several samples or in several runs, with calls that do not always agree. Calls of active or inactive are those of the source. Rule for the calls: active = hit-call score of the fitted dose curve at least 0.9, where 1 is the maximum; inactive = score below 0.9.

Experiment [1] can be described thus: ATG_M_19_CIS: Attagene CIS-FACTORIAL HepG2 Assay for M19 Transcription Factor (Internal Marker) (AID 2282939). As to conditions: HepG2 Attagene CIS-FACTORIAL M19 internal marker reporter; actives raise or lower the signal. In outline: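 In this multiplexed cell assay, transiently transfected HepG2 reporter units report endogenous transcription-factor activity; after 24 hours of treatment, labelled reporter cDNA fragments are quantified by capillary electrophoresis and fitted bidirectionally against DMSO.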

Experiment [2] is described as follows: ATG_ERE_CIS: Attagene CIS-FACTORIAL HepG2 Assay for Estrogen Response Element (ERE) (AID 2282940). The note with it: HepG2 ERE cis-reporter, Attagene RNA transcript; actives raise or lower the signal. In outline:
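Measuring endogenous transcription factor output, the assay doses transfected HepG2 cells for 24 hours and quantifies reporter transcripts by fluorescent RT-PCR and capillary electrophoresis, with DMSO as baseline.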

Experiment [3] in a line: ATG_Ets_CIS: Attagene CIS-FACTORIAL HepG2 Assay for human Erythroblast Transformation Specific (ETS) (AID 2282941). The note with it: HepG2 ETS cis-reporter transcription, actives raise or lower the signal. In outline:
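RT-PCR/capillary electrophoresis fluorescence read-out of reporter mRNA; HepG2 transient multi-reporter transfection; 24 h compound exposure; gain or loss of signal fitted bidirectionally relative to DMSO.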

Experiment [4] has as its target Hepatocyte nuclear factor 3-beta (Homo sapiens) (UniProt Q9Y261). The experiment in a line: ATG_FoxA2_CIS: Attagene CIS-FACTORIAL HepG2 Assay for human Forkhead box A2 (FOXA2) (AID 2282942). As to conditions: HepG2 cis-reporter transcription factor activity, 24 h; actives raise or lower the signal. The procedure, abridged:
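Fluorescence signal of reporter cDNA fragments, separated by capillary electrophoresis, reflects endogenous transcription factor activity in transfected HepG2 after 24 h. Both increases and decreases fitted against DMSO.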

Experiment [5] can be described thus: ATG_FoxO_CIS: Attagene CIS-FACTORIAL HepG2 Assay for human Forkhead box O (FoxO) (AID 2282943). The note with it: HepG2 Attagene cis-reporter, FoxO element, mRNA; actives raise or lower the signal. The procedure, abridged: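 HepG2 cells transiently transfected with cis-promoter-driven multiple reporter transcription units; 24 h after chemical dosing, reporter mRNA quantified by RT-PCR, fluorescent primer extension, HpaI digestion and capillary electrophoresis. Bidirectional fitting versus DMSO baseline.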

The nature of experiment [6]: ATG_GATA_CIS: Attagene CIS-FACTORIAL HepG2 Assay for human GATA Binding Protein (AID 2282944). As to conditions: HepG2 GATA cis-element reporter, Attagene multiplex mRNA; actives raise or lower the signal. In outline: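 Measures endogenous transcription factor-driven reporter mRNA in HepG2 cells transiently carrying cis-regulated constructs. 24 h dosing; RNA via oligo(dT) reverse transcription, PCR, HpaI digestion, capillary electrophoresis; fitted relative to DMSO.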

Experiment [7] can be described thus: ATG_GLI_CIS: Attagene CIS-FACTORIAL HepG2 Assay for human Zinc Finger Protein GLI1 (AID 2282945). The note with it: HepG2, Attagene cis-factorial reporter mRNA, GLI element; actives raise or lower the signal. The procedure, abridged:
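HepG2 cells transiently transfected with cis-promoter multiplexed reporter units report endogenous transcription factor activity. After 24 h chemical exposure, reporter mRNA was quantified by RT-PCR, 6-FAM labelling, HpaI digestion and capillary electrophoresis, with bidirectional fitting against DMSO.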

The target of experiment [8] is Bile acid receptor (Homo sapiens) (UniProt Q96RI1). The experiment in a line: ATG_IR1_CIS: Attagene CIS-FACTORIAL HepG2 Assay for human Nuclear Receptor Subfamily 1 Group H Member 4 (NR1H4), IR1 submotif (AID 2282946). The note with it: IR1 reporter transcription, actives raise or lower the signal. In outline: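 Readout: reporter transcript levels by RT-PCR with fluorescent capillary electrophoresis, from HepG2 cells transiently transfected with multiplexed cis-regulated reporters and dosed 24 h. Gain- or loss-of-signal fitted versus DMSO negative control.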
Sequence of Bile acid receptor (Homo sapiens) (Q96RI1 whole entry, looked up): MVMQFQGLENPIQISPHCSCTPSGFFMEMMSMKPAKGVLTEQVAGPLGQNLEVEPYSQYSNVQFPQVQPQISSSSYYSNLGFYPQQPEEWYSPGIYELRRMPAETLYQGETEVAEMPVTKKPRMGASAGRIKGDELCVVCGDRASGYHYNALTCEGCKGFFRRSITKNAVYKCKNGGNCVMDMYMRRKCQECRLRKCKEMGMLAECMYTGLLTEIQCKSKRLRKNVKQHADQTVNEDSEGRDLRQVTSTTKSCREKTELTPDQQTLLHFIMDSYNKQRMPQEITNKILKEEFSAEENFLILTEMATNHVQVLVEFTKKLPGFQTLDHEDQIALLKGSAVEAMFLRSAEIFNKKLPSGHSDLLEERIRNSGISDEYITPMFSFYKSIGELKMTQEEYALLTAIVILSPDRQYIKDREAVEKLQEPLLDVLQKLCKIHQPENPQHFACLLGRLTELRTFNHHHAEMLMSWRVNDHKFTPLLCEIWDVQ

Experiment [9] in a line: ATG_GRE_CIS: Attagene CIS-FACTORIAL HepG2 Assay for human Glucocorticoid Response Elements (GRE) (AID 2282947). The note with it: HepG2 GRE cis-reporter, Attagene multiplex mRNA; actives raise or lower the signal. The procedure, abridged:
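HepG2, transient cis-reporter transfection, 24 h. Reporter mRNA: RT-PCR then CE, fluorescence. Fit both directions vs DMSO.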

A short description of experiment [10]: ATG_ISRE_CIS: Attagene CIS-FACTORIAL HepG2 Assay for human Interferon Regulatory Factor 1 (IRF1) binding to an Interferon-Stimulated Response Element (ISRE) (AID 2282948). As to conditions: HepG2 ISRE cis-reporter (Attagene), mRNA transcription readout; actives raise or lower the signal. The procedure, abridged: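 Read-out: fluorescent RT-PCR products resolved by capillary electrophoresis, reporting endogenous transcription factor activity via ISRE-driven reporter mRNA in transfected HepG2 cells dosed for 24 h; gain or loss fitted relative to DMSO.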

Sequence of Hepatocyte nuclear factor 3-beta (Homo sapiens) (Q9Y261 whole entry, looked up, the tested form may be a part): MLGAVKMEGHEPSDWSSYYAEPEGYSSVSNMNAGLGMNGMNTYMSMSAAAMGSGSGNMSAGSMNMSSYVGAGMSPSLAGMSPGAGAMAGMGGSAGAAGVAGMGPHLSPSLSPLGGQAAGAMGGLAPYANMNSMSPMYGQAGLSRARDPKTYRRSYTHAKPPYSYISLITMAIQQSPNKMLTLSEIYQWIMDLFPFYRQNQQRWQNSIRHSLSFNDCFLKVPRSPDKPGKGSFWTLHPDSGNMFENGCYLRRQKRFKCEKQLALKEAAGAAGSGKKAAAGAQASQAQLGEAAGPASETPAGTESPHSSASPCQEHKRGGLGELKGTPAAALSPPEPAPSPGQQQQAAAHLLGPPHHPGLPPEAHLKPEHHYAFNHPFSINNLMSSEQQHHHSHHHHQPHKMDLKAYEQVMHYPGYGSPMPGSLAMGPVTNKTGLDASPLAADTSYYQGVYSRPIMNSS

`Cc1cc(C(F)(C(F)(F)F)C(F)(F)F)ccc1NC(=O)c1cccc(I)c1C(=O)NC(C)(C)CS(C)(=O)=O`: the molecule was classed as inactive in [1], in experiment [2], in experiment [3], in experiment [4], in experiment [5] and in experiment [6]. The call in [7], in experiment [8], in [9] and in [10] was inactive.

For the molecule `CCOC(=O)CCN(SN(C)C(=O)Oc1cccc2c1OC(C)(C)C2)C(C)C`, the molecule was classed as inactive in experiment [1], in experiment [2], in experiment [3], in experiment [4], in experiment [5] and in experiment [6]. Moreover, the result in experiment [7] was inactive. Moreover, the AC50 in [8] is 100 µM (active).

As for `CCCCCCCCCCCCN(C)C`, the call in [1], in experiment [2], in experiment [3], in experiment [4], in experiment [6] and in experiment [7] was inactive. Further, the outcome in experiment [9] and in experiment [10] was inactive. Further, the AC50 in [5] was 58.7 µM (active); in [8], 47.8 µM (active).

Consider `O=NN1CCCCCCC1`, for which the molecule was called inactive in [1], in experiment [2], in experiment [3], in experiment [4], in experiment [5] and in experiment [6]. Further, the result in experiment [7], in experiment [8], in [9] and in experiment [10] was inactive.

As to `COCC(=O)N(c1c(C)cccc1C)[C@H](C)C(=O)OC`, the call in experiment [1], in [2], in experiment [3], in [4], in experiment [5] and in experiment [6] was inactive. Besides, the molecule was classed as inactive in [7] and in [8].

Consider `O=NN1CCCCCC1`, for which the result in [1], in experiment [2], in [3], in experiment [4], in experiment [5] and in experiment [6] was inactive. Also, the outcome in [7] and in [8] was inactive.

On to `O=[N+]([O-])c1ccc(Nc2ccccc2)cc1`, for which the molecule was classed as inactive in [1], in [2], in experiment [3], in experiment [4], in experiment [5] and in experiment [6]. For the same molecule, the outcome in experiment [7], in experiment [8] and in [9] was inactive. The AC50 in [10] is 130 µM (active).

Turning to `O=C(O)c1cc(I)cc(I)c1I`, the outcome in [1], in [3], in experiment [4], in [5], in [6] and in experiment [7] was inactive. For the same molecule, the call in experiment [8], in [9] and in [10] was inactive. The AC50 in experiment [2] is 27.8 µM (active).

For the molecule `O=S(=O)(C(Cl)(Cl)Cl)C(Cl)(Cl)Cl`, the molecule was classed as inactive in experiment [1], in [2], in experiment [3], in experiment [4], in [5] and in experiment [6]. Also, the result in experiment [8] and in [9] was inactive. The figures for the AC50 in experiment [7] and in experiment [10] were 19.3 µM (active) and 16.4 µM (active), respectively.

On to `CCOP(=S)(OCC)SCS(=O)(=O)C(C)(C)C`, for which the result in experiment [1], in [2], in [3], in experiment [4], in experiment [5] and in experiment [6] was inactive. The outcome in [7], in experiment [9] and in experiment [10] was inactive. For the same molecule, in experiment [8], the AC50 is 34.8 µM (active).

As to `CCOC(=O)c1ccccc1S(=O)(=O)NC(=O)Nc1nc(Cl)cc(OC)n1`, the molecule was called inactive in experiment [1], in experiment [2], in [3], in experiment [4], in [5] and in [6]. In addition, the molecule was classed as inactive in [7], in experiment [8] and in experiment [9].

Consider `Cc1ccc2nc3sc(=O)sc3nc2c1`, for which the molecule was called inactive in experiment [1], in [2] and in [7]. The AC50 in [3] is 45.9 µM (active); in experiment [4] it was 11.9 µM (active); in [5], 6.07 µM (active); in experiment [6], 29.9 µM (active); in [8], 25 µM (active).

Turning to `O=C(CCl)NCO`, the molecule was called inactive in [1], in [2], in experiment [3], in [4], in [5] and in [6]. In addition, the result in experiment [7] was inactive.

Take `O=c1oc2ccccc2c(O)c1C(CC(O)c1ccc(-c2ccc(Br)cc2)cc1)c1ccccc1` (stereo not drawn): the result in experiment [1], in experiment [2], in experiment [3], in experiment [4], in experiment [5] and in experiment [6] was inactive. Further, the molecule was called inactive in experiment [7], in [9] and in [10]. Further, the AC50 is 46.3 µM (active) in [7]; 50.1 µM (active) and 43.6 µM (active) in [8]; 24.9 µM (active) in experiment [10].

Consider `CC(C)=CC1C(C(=O)OCc2cccc(Oc3ccccc3)c2)C1(C)C` (stereo not drawn), for which the molecule was classed as inactive in experiment [1], in experiment [3], in experiment [4], in [5], in experiment [6] and in experiment [7]. Moreover, the molecule was called inactive in experiment [8], in experiment [9] and in [10]. For the same molecule, the AC50 in [2] was 100 µM (active).

As to `C=CCN=C=S`, the result in [1], in experiment [2], in experiment [3], in experiment [4], in experiment [5] and in [6] was inactive. The molecule was called inactive in [7], in experiment [8] and in [10].

As to `CC(C)(C)c1cc([N+](=O)[O-])cc(C(C)(C)C)c1O`, the call in experiment [1], in [2], in experiment [4], in experiment [5], in experiment [6] and in experiment [7] was inactive. In addition, the molecule was called inactive in experiment [8] and in experiment [10]. In addition, the AC50 in experiment [3] was 52.1 µM (active).

Take `O=S(=O)(F)C(F)(F)C(F)(F)C(F)(F)C(F)(F)F`: the call in experiment [1], in experiment [2], in [3], in experiment [4], in experiment [5] and in experiment [6] was inactive. The outcome in [7], in experiment [8], in experiment [9] and in [10] was inactive.

On to `[F][Sn]([c]1ccccc1)([c]1ccccc1)[c]1ccccc1`, for which the molecule was called inactive in [1], in [5] and in [6]. Further, the AC50 in experiment [2] was 0.0177 µM (active); in experiment [3], 0.32 µM (active); in experiment [4] it was 0.892 µM (active); in experiment [7], 2.18 µM (active); in experiment [8], 1.24 µM (active); in experiment [10] it was 0.562 µM (active).

On to `Nc1cccnc1`, for which the result in experiment [1], in experiment [2], in [3], in [4], in experiment [5] and in experiment [6] was inactive. The result in experiment [7], in experiment [8] and in experiment [10] was inactive.

As for `CCC[CH2][Sn]([Cl])([Cl])[CH2]CCC`, the result in experiment [1], in experiment [3], in experiment [4] and in experiment [6] was inactive. Moreover, the AC50 in [2] is 0.312 µM (active); in [5], 0.66 µM (active); in [7], 1.54 µM (active); in [8], 1.73 µM (active); in experiment [10], 1.99 µM (active).

Consider `FC(F)OCC(F)(F)C(F)(F)F`, for which the call in experiment [1], in experiment [2], in [3], in experiment [4], in [5] and in experiment [6] was inactive. The result in experiment [7], in [8], in experiment [9] and in experiment [10] was inactive.

For the molecule `BrCC(Br)c1ccccc1` (stereo not drawn), the call in experiment [1], in experiment [2], in [3], in experiment [4], in experiment [5] and in experiment [6] was inactive. For the same molecule, the molecule was called inactive in [7], in experiment [8], in experiment [9] and in experiment [10].

For `C=C(C)[C@@H]1CC=C(C=O)CC1`, the molecule was classed as inactive in experiment [1], in experiment [2], in experiment [3], in experiment [4], in experiment [5] and in [6]. The molecule was classed as inactive in experiment [7], in experiment [8] and in experiment [10].

As for `CC(c1ccccc1)(c1ccc(O)cc1)c1ccc(O)cc1`, the call in experiment [1], in [4], in experiment [5], in experiment [6] and in experiment [7] was inactive. For the same molecule, the AC50 in experiment [2] is 0.181 µM (active); in experiment [3], 20.1 µM (active); in [8] it was 15.6 µM (active); in [10] it was 19.3 µM (active).
